Results on 65 compounds are retold here after ChEMBL document CHEMBL4513216, “Probing the Open Global Health Chemical Diversity Library for Multistage-Active Starting Points for Next-Generation Antimalarials” (ACS Infect Dis, 2020).

The whole screen tested about 68,000 compounds, of which about 2,700 (4%) showed an effect of 50% or more. Shown is part of a subset that was picked to be rich in strong results.

The experiment relates to Plasmodium berghei. Description: Screen against P. berghei liver stage (PbLuc), transformed with Luciferase, at 2uM. The settings on record: tested at 2 uM. The class given is functional, HepG2.
On to `Cc1cccc(C(C)CNS(=O)(=O)CCCC#N)c1` (stereo not given), for which the INHIBITION is given as 16.95%.

As for `COc1cc(I)c(Cl)cc1C(=O)N(C)C`, the INHIBITION came out at 32.04%.

As for `Cc1nc(CN2CCN(c3nc4c(s3)c(C)nn4C)CC2)cs1`, the INHIBITION was determined as 36.88%.

With `CCOc1nc2cccnc2n(CC(=O)NCCOC)c1=O`, the INHIBITION is 74.49%.

Consider `COCCNC(=O)c1cc(C2CC2)nc2onc(C3CCNC3)c12` (stereo not given), for which the INHIBITION was 5.75%.

On to `CCN(C)C[C@@H]1CN(S(=O)(=O)c2cccc(C#N)c2)C[C@@H]1CO`, for which the INHIBITION amounted to 14.82%.

`COCCN1CCC12CCN(c1ncccn1)C2` (stereo not given): the INHIBITION was found to be 30.96%.

In the case of `N#CCSCC(=O)NCC1CCCCC1`, the INHIBITION worked out at -64.85%.

Turning to `CCN1CC2(CCC1=O)CCN(CCc1nccn1C)CC2`, the INHIBITION is listed as 25.65%.

For `CC(C)c1nn(C)c(Cl)c1CNCc1ccc2c(c1)OCCO2`, the INHIBITION amounted to 8.37%.

Consider `CC(C)(C)c1cnc(CN2CCCCC2Cn2cccn2)o1` (stereo not given), for which the INHIBITION is reported as -23.94%.

Consider `CCSc1nc(N)c(NC(=O)c2ccc(C)cc2)c(=O)[nH]1`, for which the INHIBITION is given as 7.1%.

Turning to `CC(=O)NCC(=O)N1CCCC1c1ccc(CN2CCOCC2)cn1` (stereo not given), the INHIBITION is reported as 26.22%.

As to `CNC(=O)[C@@H](C1CC1)N1CCC[C@H]1C(=O)NCC(C)C`, the INHIBITION is 40.28%.

In the case of `Cc1nnc(CN(C)Cc2ccc(C(=O)Nc3sccc3C#N)cc2)o1`, the INHIBITION turned out to be 33.9%.

In the case of `COCc1cccc(NCc2cccnc2)c1`, the INHIBITION was found to be -12.52%.

Take `O=C(NCC1CC1)[C@H]1C[C@H]2OCC[C@H]2N(Cc2ccsc2)C1`: the INHIBITION is given as -12.09%.

As for `CC(C#N)NS(=O)(=O)c1ccc2c(c1)N(C)CCC2` (stereo not given), the INHIBITION came to -95.81%.

In the case of `CN(CCO)C1CCN(c2ncc3c(n2)CCN3c2ccccc2)CC1`, the INHIBITION is on record as 15.84%.

For the compound `CCOc1c(F)cccc1C(=O)N(c1cccnc1)C(C)C`, the INHIBITION is -56.64%.

For `CCOCCC(=O)N(Cc1ccncc1)C(C)CC` (stereo not given), the INHIBITION was determined as -35.26%.

In the case of `CCOC(=O)N(C)C1CCN(Cc2cnc3ccccn23)CC1`, the INHIBITION was 2.26%.

On to `COc1ccccc1N1CCN(Cc2nc(C)c(C)o2)CC1`, for which the INHIBITION was -63.57%.

On to `CO[C@@H]1CCN(C(=O)c2cc(C)on2)C[C@@H]1Cc1ccccc1`, for which the INHIBITION is 52.91%.

On to `CCC(C)(C)C(=O)Nc1ccc2ccn(CC(=O)NC)c2c1`, for which the INHIBITION came to 24.51%.

Consider `Cc1ccc(Cl)cc1N1CCC(CNC(=O)CC(F)(F)F)C1` (stereo not given), for which the INHIBITION is on record as 42.92%.

On to `CCCc1noc(CCC(=O)Nc2cc(C(F)(F)F)c[nH]c2=O)n1`, for which the INHIBITION is on record as 43.44%.

As for `c1cc(CN2CCc3ncc(CN4CCCCC4)n3CC2)cs1`, the INHIBITION is 33.47%.

As for `COCC(=O)N1CCC2(CC1)COCCN2Cc1ccc(F)cc1`, the INHIBITION is -5.65%.

As for `Cc1ccc(C(C)NCc2c(C(C)C)nn(C)c2N2CCOCC2)o1` (stereo not given), the INHIBITION is recorded as -41.76%.

On to `Cc1cccc(CN2CC3(CCN(C4CCOC4)CC3)OCC2=O)n1` (stereo not given), for which the INHIBITION was 15.98%.

On to `CCOCCOC(C)C(=O)NCc1cn2cc(Cl)ccc2n1` (stereo not given), for which the INHIBITION is 52.74%.

In the case of `COC(=O)N1CCC(Oc2ccc(C(=O)NCCN(C)C)cc2Cl)CC1`, the INHIBITION was 30.62%.

With `CCN(Cc1nc2c(cnn2C)c(=O)[nH]1)Cc1ccco1`, the INHIBITION amounted to 53.98%.

On to `Cc1ccc(C(=O)NC2CCCN(C)C2)c(=O)[nH]1` (stereo not given), for which the INHIBITION amounted to 52.84%.

For `COc1ccnc(N2CCN(C(=O)CN3CCOCC3)CC2)n1`, the INHIBITION turned out to be -19.35%.

On to `Cc1ccc(CN2CCC3(CC2)CC(c2cccnc2)C(=O)N3C)o1` (stereo not given), for which the INHIBITION is reported as 8.6%.

In the case of `CN(Cc1cccnc1)C[C@@H]1OC[C@H]2CN(C(=O)C3CC3)CC[C@H]21`, the INHIBITION came to 20.21%.

`Clc1ccccc1C1(c2ccnc(C3CCCC3)n2)CCNCC1`: the INHIBITION is given as 11.94%.

As for `Cc1cnc2c(S(=O)(=O)NC(=O)C(C)OCC3CC3)cccc2c1` (stereo not given), the INHIBITION was found to be 28.97%.

`Cc1cc(C(=O)NCc2c(C)nn(C)c2C)nc(N2CCOCC2)n1`: the INHIBITION was -68.8%.

On to `Cn1cccc1C(=O)N[C@H]1CN(Cc2ccoc2)[C@@H]2CCCO[C@H]12`, for which the INHIBITION turned out to be 56.76%.

For `Cc1cnn(C2CN(CC(O)COc3ccc(C#N)cc3)C2)c1` (stereo not given), the INHIBITION is listed as -2.84%.

Turning to `CCn1ncc2c1CCCC2NCc1ccc(OC)c(F)c1` (stereo not given), the INHIBITION is recorded as 57.81%.

Consider `COc1cc(C#N)ccc1OC12CCCN(CC1)C2` (stereo not given), for which the INHIBITION came out at 63.83%.

For the compound `COc1ccc(CN(C)c2ncc(S(N)(=O)=O)s2)c(OC)c1`, the INHIBITION stood at 67.36%.

As to `CC(C(=O)Nc1cccc(C(F)(F)F)c1)N(C)CCN1CCOCC1` (stereo not given), the INHIBITION worked out at -18.99%.

With `N#Cc1c(F)cccc1NCCCOCC1CCOC1` (stereo not given), the INHIBITION turned out to be -39.57%.

Consider `Cc1nn(CC(=O)Nc2cccc(F)c2)c(N)c1C#N`, for which the INHIBITION is listed as -33.61%.

On to `O=C(NCc1cc(N2CCOCC2)ncn1)c1cccc(CO)n1`, for which the INHIBITION is on record as -15.77%.

For `CN(C)c1nc(N2CCCC2)nc2c1CCN(Cc1nccn1C)CC2`, the INHIBITION is 55.92%.

Take `Cc1n[nH]c(C)c1NC(=O)CN1CCc2c(nc(C3CC3)n2C)C1`: the INHIBITION is reported as 47.57%.

For `Cn1cc(C(O)CNC(=O)c2cc(Br)ccc2Cl)cn1` (stereo not given), the INHIBITION worked out at 20.29%.

As to `Cc1c(C(=O)N2CC(C)(C)C2(C)C)nnn1-c1cccc2cnccc12`, the INHIBITION is on record as -107.15%.

`O=C(CC1CCCCC1)N1CCC(c2ncc3c(n2)CCNC3)CC1`: the INHIBITION was found to be 6.4%.

Take `c1ccc(-c2nnn3c2COC(CNCC2CCOCC2)C3)cc1` (stereo not given): the INHIBITION is listed as 12.36%.

As to `NS(=O)(=O)CCNC(=O)c1nnn(-c2ccccc2)c1C1CC1`, the INHIBITION was 2.39%.

Take `Cc1cccc(CN2CCC3(CCCN(C(=O)CN(C)C)C3)C2=O)n1` (stereo not given): the INHIBITION worked out at 28.95%.

Consider `CNC(=O)c1cccc(CCNc2ncc(Br)cn2)c1`, for which the INHIBITION is 12.41%.

With `Cc1cccc(N2CCC3(CCCN3Cc3cn(C)nc3C)CC2)n1`, the INHIBITION was 50.32%.

`Cc1cc(S(=O)(=O)Nc2cccc(OC(F)F)c2)sc1C(=O)O`: the INHIBITION is listed as 68.61%.

As to `O=C(CC1CCN(c2cccnn2)CC1)NC1CCOCC1`, the INHIBITION is -36.08%.

On to `CC1c2ncc(Cn3cncn3)n2CCN1C(=O)c1ccccn1` (stereo not given), for which the INHIBITION is 23.97%.

With `CCOc1cc(CN(C)CCC#N)ccc1OC(F)F`, the INHIBITION was 14.17%.

For the compound `NS(=O)(=O)N1CCc2ccc(NC(=O)Cc3ccccc3F)cc21`, the INHIBITION was 60.14%.
